Bioassay records as filed in PubChem BioAssay.
DAX1 inh-1 = DAX1 (NR0B1) inhibitors, primary screen, cell-based, HEK293, Gal4-DAX1, luciferase luminescence. Nuclear receptor subfamily 0 group B member 1 (Homo sapiens), P51843. HEK293 Gal4-DAX1 luciferase reporter. inhibition, % at 6.75 µM. hit rate 0.99% among 340,000. AID 504766, 2011;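 active means inhibition above the mean over all tested compounds plus 3 SD, cut at about 4.2% in these data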;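 further: 0% = DAX1-transfected cells with DMSO and 100% = empty-vector control cells with DMSO; inhibition shows as a rise in luminescence from relieved DAX1 repression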
Target sequence (P51843 207-470 limits assumed): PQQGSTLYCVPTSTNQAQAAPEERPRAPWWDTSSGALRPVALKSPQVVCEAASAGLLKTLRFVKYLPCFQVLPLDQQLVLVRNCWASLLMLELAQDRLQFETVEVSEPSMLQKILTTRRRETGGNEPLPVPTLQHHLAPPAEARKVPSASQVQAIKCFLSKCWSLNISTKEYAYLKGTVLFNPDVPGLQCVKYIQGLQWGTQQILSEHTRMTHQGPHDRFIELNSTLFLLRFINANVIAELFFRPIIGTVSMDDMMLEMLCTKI
hgDAF-12 ag = H. glycines DAF-12 receptor agonists, primary screen, cell-based, luminescence, HEK293, GAL4 fusion, UAS-luciferase | hit rate 1.8% among 370,000 | activation, % at 6.8 µM | Nuclear hormone receptor DAF-12 (Heterodera glycines), GAL4 fusion | HEK293 GAL4-hgDAF12 UAS-luciferase reporter, agonist luminescence; normalized to butyrate control;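 active means activation above a cutoff set at the mean of all screened compounds plus 3 SD, cut at about 10% in these data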;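 further: 0% = DMSO wells and 100% = sodium butyrate wells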
hcDAF12 agonist = H. contortus DAF-12 nuclear receptor activators, primary screen, cell-based, luminescence, HEK293, lit1-tk-luc reporter; activation, % at 6.8 µM; HEK293 hcDAF-12 lit1-tk-luc reporter; 0% DMSO, 100% Δ7-dafachronic acid; hit rate 1.4% among 370,000;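 active means activation above the mean of all tested compounds plus 3 SD, cut at about 5.5% in these data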;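 further: 100% = response to 3 µM Δ7-dafachronic acid high control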
ssDAF-12 act = S. stercoralis DAF-12 nuclear receptor activators, primary screen, cell-based, luminescence, HEK293, GRIP1 co-expression, lit1-tk-luc | AID 652126, 2013 | Nuclear hormone receptor DAF-12 (Strongyloides stercoralis) | activation, % at 6.8 µM | hit rate 1% among 370,000 | HEK293 ssDAF-12/GRIP1 lit1-tk-luc reporter; % of 3 µM dafachronic acid response;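 active means activation above the mean over all tested compounds plus 3 SD, cut at about 0.9% in these data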;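 further: 0% = DMSO-only wells and 100% = 3 µM delta7-dafachronic acid wells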
DAX1 inh-2 = DAX1 (NR0B1) inhibitors on StAR promoter, primary screen, cell-based, luminescence, SF-1 (NR5A1), full-length DAX-1; HEK293T StAR-luciferase reporter, SF-1/DAX-1 repression relief; inhibition, % at 6.8 µM; hit rate 1.1% among 370,000; AID 652010, 2013;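 active means inhibition above the mean over all tested compounds plus 3 SD, cut at about 3.6% in these data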;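 further: 0% = DAX-1 cells with DMSO and 100% = cells lacking DAX-1 with DMSO; higher inhibition means more luminescence from relief of DAX-1 repression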
SMARCA2 act = SMARCA2 (BRM) function activators, primary screen, cell-based, luminescence, high throughput | MG213 cells, MMTV-luciferase reporter, dexamethasone, overnight | activation, % at 9.1 µM | hit rate 1% among 370,000; in the data active means activation above about 7.8%;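 further: 0% = vehicle wells and 100% = reference activator wells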
LXR ag = LXR agonists, Gal4 luciferase reporter, confirmation, counter-screen for hcDAF-12 agonist project, cell-based, luminescence, HEK293, H. contortus campaign | shares compounds with hcDAF12 agonist | HEK293 Gal4-LXR tk-luc reporter, 24 h; normalized: DMSO 0%, positive control 100% | activation, % at 6.8 µM | 3,400 tested, under 10 active | AID 743027, 2013;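 active means mean percent activation of the reporter above a cutoff set as the average over tested compounds plus their standard deviation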
hcDAF12 ag = H. contortus DAF-12 receptor agonists, confirmation, cell-based, luminescence, HEK293, lit1-tk-luc, triplicate; shares compounds with hcDAF12 agonist; HEK293 hcDAF-12 lit1-tk-luc reporter; % of Δ7-dafachronic acid response; activation, % at 6.8 µM; hit rate 61% among 3,400;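 active means mean activation across triplicate tests above the threshold derived from the earlier primary screen, cut at about 5.5% in these data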;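 further: 0% = DMSO only wells and 100% = 3 µM Δ7-dafachronic acid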
* = called active by the depositor; x = not tested or not shown. Shown are actives, neighbours in structure and some others; about 4.8% of the full set was active somewhere.

SMILES	DAX1 inh-1	hgDAF-12 ag	hcDAF12 agonist	ssDAF-12 act	DAX1 inh-2	SMARCA2 act	LXR ag	hcDAF12 ag
CCN(CC)c1ccc(/C=N/NC(=O)c2ccc3c(c2)OCCO3)cc1	-0.2	3.1	0.5	-0.9	-0.1	3.4	x	x
Oc1ccccc1-c1n[nH]c(-c2ccccc2O)n1	2.1	12.6*	7.1*	1.4*	-1.0	-4.0	1.0	9.6*
Cc1ccc2c(c1)NC(=O)CC(c1ccccc1)=N2	0.8	0.6	-1.5	-1.3	0.6	1.9	x	x
Cc1cccc(C(=O)O/N=C(\N)c2ccccn2)c1	-3.0	-4.2	-0.8	-1.1	-0.3	-5.2	x	x
CCC(=O)N1N=C(c2cccs2)CC1c1ccc(OC)cc1 (stereo unspecified)	-0.2	0.8	-0.3	-1.8	-0.4	2.4	x	x
N/C(=N\NC(=O)Nc1ccccc1)c1ccccn1	x	4.8	7.7*	0.2	2.5	0.4	0.1	1.9
O=C(NCN1C(=O)C2C3C=CC(C3)C2C1=O)Nc1ccccn1 (stereo unspecified)	0.3	0.8	-0.9	-1.0	0.2	-0.8	x	x
CCOC(=O)c1ccc(-c2ccc(/C=N/NC(=O)Cc3nnc(N)s3)o2)cc1	0.7	7.4	8.8*	-0.3	3.7*	-0.1	0.4	4.3
CN(C(=O)c1ccccc1)c1nc2ccccc2s1	-0.4	12.7*	6.8*	-0.1	2.2	2.4	1.4	6.2*
CS(=O)(=O)N1CCC[C@]2(CC[C@H](CCC#N)O2)C1	x	1.7	-1.0	-0.7	0.8	1.2	x	x
Nc1nn(-c2ccccc2)c(N)c1N=Nc1ccc2c(c1)OCO2	-1.0	20.2*	8.4*	0.4	1.7	7.1	1.5	6.5*
Cc1cc(OC(C)CCN2CCC(C(O)(c3ccccc3)c3ccccc3)CC2)ccc1Br (stereo unspecified)	x	6.4	6.8*	-0.8	-0.9	-9.1	-0.3	3.5
COc1ccccc1-c1nc(-c2ccccn2)no1	-3.2	7.8	8.6*	-0.3	2.8	4.1	1.0	10.3*
N#CC1=C(N)C(C#N)(C#N)C2(C(=O)Nc3ccccc32)C2CCCC=C12 (stereo unspecified)	-1.6	-1.5	6.8*	-0.1	1.1	-1.8	-0.4	0.9
COC(=O)[C@H](C(C)C)N(CCCc1cn(CC2CCCCC2)nn1)S(=O)(=O)c1ccccc1Br	x	-2.4	-2.4	-1.6	-1.0	-3.2	x	x
Cc1ccc(N/N=C/c2ccc3c(c2)OCCO3)cc1Cl	0.4	9.9	7.8*	-0.1	0.7	3.4	2.2	8.3*
Fc1ccc(C2Nc3cccc4cccc(c34)N2)cc1	0.7	4.5	7.1*	-0.1	-0.8	-0.4	-0.3	2.6
Cc1ccc(NC(=O)c2cc3ccccc3o2)cc1Cl	6.8*	13.1*	8.8*	0.0	3.1	2.0	1.3	5.9*
Cc1ccc(S(=O)(=O)Nc2ccc3cn[nH]c3c2)cc1C	x	-2.0	4.7	-0.6	0.2	-4.2	x	x
COCCCNC(=S)Nc1ccc(OC(F)F)cc1C	1.0	-1.4	0.0	-1.1	-0.8	-2.7	x	x
COC(=O)[C@]12C[C@H](CC(=O)N3CCSCC3)C(=O)N(Cc3ccccc3)C1=C[C@H](C(C)C)O[C@@H]2C1CC1	x	0.4	-0.8	-0.7	-0.3	-3.0	x	x
CCOC(=O)c1cn[nH]c1NC(=S)Nc1ccc(Cl)cc1	x	9.9	7.9*	-0.4	2.0	-0.5	2.3	10.4*
C[C@@H]1CN([C@H](C)CO)C(=O)c2cc(NS(=O)(=O)c3ccccc3)ccc2O[C@@H](C)CCCCO[C@@H]1CN(C)Cc1ccc(Cl)c(Cl)c1	x	-2.2	6.7*	-0.6	0.1	-3.5	-0.3	1.0
CNc1c2cccc(C)c2nc2c(C(=O)NCCN(C)C)cccc12	4.2	9.4	37.7*	4.1*	-5.4	-5.5	-0.3	-3.7
Cc1ccc(-c2nnc(-c3ccc4ccccc4c3)o2)cc1	2.3	6.5	3.2	-0.4	0.7	3.0	x	x
SMILES	DAX1 inh-1	hgDAF-12 ag	hcDAF12 agonist	ssDAF-12 act	DAX1 inh-2	SMARCA2 act	LXR ag	hcDAF12 ag
O=P1(O)C=C(c2ccccc2)OC(c2ccccc2)=C1	0.2	7.5	9.9*	1.4*	0.9	4.0	0.6	11.2*
O=[N+]([O-])c1ccccc1-c1ccc(C(=S)N2CCCCC2)o1	0.9	4.7	6.8*	0.4	0.8	-1.9	0.6	7.0*
CC(COc1cccc(Cl)c1)CN1CCC(C(O)(c2ccccc2)c2ccccc2)CC1 (stereo unspecified)	x	3.1	-1.1	-0.8	0.1	-6.1	x	x
Cc1c(N=C2NN=C(c3c[nH]c4ccccc34)CS2)c(=O)n(-c2ccccc2)n1C	-1.2	1.9	7.0*	0.0	-0.8	0.5	-0.3	2.1
CC(C)CN1C(=O)C[C@]2(C(=O)N(C)c3ccc(NS(=O)(=O)C4CCCCC4)cc32)C1c1ccccc1 (stereo partly specified)	x	3.3	-1.8	-1.1	-0.1	-3.1	x	x
CCC[C@H]1[C@@H](O)CC[C@@]23CCCN2C(=O)CCC[C@@H]13	x	-0.5	0.6	0.3	x	x	x	x
O=C(Cc1ccccc1)NCc1ccc2c(c1)OCO2	0.4	6.2	0.8	-0.7	0.5	5.0	x	x
Nc1[nH]nc2nc3ccccc3cc12	0.7	2.9	2.9	-1.0	1.1	2.2	x	x
O=c1cc(CSc2nnc(NC3CCCCC3)s2)nc2sccn12	-0.5	-1.5	-0.8	-1.2	0.5	-3.7	x	x
